Laboratory results as given in the supplement of paper PMC10338343.

Test system: MILI (PIWIL2) piRISC loaded with L1MC piRNA (26 nt)
Experiment: pre-steady-state target cleavage rate (min^-1); guide: L1MC piRNA 5'p-UAACUAAAUACUAUGCAAGCUGUAGG; MIWI and MILI are mouse PIWI proteins and EfPiwi is from a freshwater sponge; tags in brackets are library labels; higher = faster piRNA-guided slicing of the target
Settings: auxiliary factor: none (no GTSF1)
How it was run: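 Cleave-'n-Seq measured uncleaved targets by sequencing after a transcribed, DNA-blocked target RNA library […] was mixed with 1 nM active affinity-purified piRISC holding one synthetic guide, with or without 500 nM GTSF1 partner protein, at 33 °C in HEPES–potassium acetate buffer for 0–8 or 0–960 min. Counts were normalised to depth and to weakly complementary targets, three trials were pooled, and k3 was capped at 0.0001 min^-1. A burst-and-steady-state fit gave the pre-steady-state cleavage rate.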
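Further: 1 nM active piRISC with 0.1 nM target library at 33 °C single turnover.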

pre-steady-state target cleavage rate, < 0.0001:
UCCUGGAUGUCGAACGUAUGAUUUUAGUUA
UCCUGGAUGUCGAACCAUAGUAUUUUGUAA
UCCUGCUACAGCUUGCAUAGAUAUUAGAAA
UCCUGGAUGUCGAACGUUAGUUAUUUAGUUA
UCCUGGAUCAGCUACGAUAGUAUUUUCAAA
UCCUGGAUGUCGAAGCAUAGUAAAAUCAAA [g9:g16:cont:t1A]
